FLuc counter: firefly luciferase modulation, counter-screen for miR-21 project; purified FLuc, Km substrates, luminescence inhibition; AID 588342; Potency, µM (top dose mostly 57.5 µM), without a hit: at the top dose activity change, negative = inhibition, actives largely listed as inhibitors; 6.9% of 360,000 active; P08659;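 further: plate controls were vehicle for no effect and reference inhibitor for full effect; nearly all actives have a fitted effect of over 55% in size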
Target sequence (P08659 whole entry, looked up): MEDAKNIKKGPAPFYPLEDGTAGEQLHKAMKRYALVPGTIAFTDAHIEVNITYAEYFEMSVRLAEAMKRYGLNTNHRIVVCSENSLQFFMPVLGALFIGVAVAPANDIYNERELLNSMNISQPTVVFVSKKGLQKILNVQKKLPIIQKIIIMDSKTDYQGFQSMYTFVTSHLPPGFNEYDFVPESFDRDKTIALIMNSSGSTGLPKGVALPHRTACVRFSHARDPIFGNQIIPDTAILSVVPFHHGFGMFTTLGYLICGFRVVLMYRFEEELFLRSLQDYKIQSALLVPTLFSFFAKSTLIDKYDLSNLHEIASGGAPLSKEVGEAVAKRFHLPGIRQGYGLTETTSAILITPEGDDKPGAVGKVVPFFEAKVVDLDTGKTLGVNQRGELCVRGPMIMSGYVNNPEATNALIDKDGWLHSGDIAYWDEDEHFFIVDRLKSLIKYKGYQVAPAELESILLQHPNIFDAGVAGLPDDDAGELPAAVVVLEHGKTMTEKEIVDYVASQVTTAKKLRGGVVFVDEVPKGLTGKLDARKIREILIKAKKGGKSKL
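Biochemical qHTS of compounds, final roughly 60 µM downward over six points, against 10 nM purified firefly luciferase using Km concentrations of substrates (10 uM D-luciferin, 10 uM ATP) in Tris acetate pH 7.5 buffer; luminescence output.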
SMN2 splice up: SMN2 splice variant enhancement; 2.8% of 210,000 active; HEK293 SMN2-luciferase splicing reporter, luminescence, 30-36 h; Potency, µM (doses to about 46.1 µM), for inactives: at the highest dose activity change, positive = activation, usual class: activators; further: % of control where 0% means no effect; nearly all actives have a fitted effect of over 55% in size
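HEK293 cells carry an SMN2 […]–luciferase reporter in which exon 7 inclusion puts luciferase in frame. Cells were plated 10-12 h before compound addition, then incubated 30-36 h at 37C. ONE-Glo luminescence was read; sodium butyrate at 4.5 mM final served as control.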
NPC1 promoter act: activates the NPC1 promoter; Huh7 NPC1 promoter luciferase reporter, 24 h; Potency, µM (top dose mostly 9.22 µM), for inactives: top-dose activation, most hits filed as activators; 2.4% of 320,000 active; further: % of control where 0% means no effect; nearly all actives have a fitted effect of over 60% in size
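Huh7 reporter cells (NPC1 promoter driving luciferase) are dosed with compound for 24 h at 37 °C, 5% CO2; luciferase detection reagent is then added and luminescence measured after 10 min at ambient temperature.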
ELG1 genotoxic: induces genotoxicity in HEK293T cells with luciferase-tagged ELG1; HEK293T ELG1-luciferase reporter, luminescence, 16 h; AID 504466; 1.3% of 330,000 active; Potency, µM (top dose mostly 46 µM), without a hit: at the top dose activity change, positive = activation, usual class: activators; further: % of control where 0% means no effect; nearly all actives have a fitted effect of over 60% in size
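16 hr compound incubation (37 °C, 5% CO2) of HEK293T cells carrying luciferase-tagged ELG1; luciferase then measured by ONE-Glo luminescence after 30 min at RT.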
Rab9 prom act: activators of Rab9 promoter. Huh7 Rab9 promoter-luciferase reporter, luminescence, 24 h. Potency, µM (top dose mostly 9.22 µM), inactives show top-dose activation, negative = inhibition, actives largely listed as activators. 2.8% of 320,000 active; further: % of control where 0% means no effect; nearly all actives have a fitted effect of over 60% in size
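Quantitative HTS format; Huh7 Rab9-luciferase reporter cells (1500/well) receive compound 2 h post-plating, incubate 24 h at 37 °C, then get luciferase reagent for 10 min before luminescence reading.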
ELG1 DNA repair: blocks ELG1-dependent DNA repair in HEK293T cells; HEK293T ELG1-luciferase reporter, luminescence, 16 h; DNA damage induced by 5-fluorouridine; Potency, µM (top dose mostly 46.1 µM), without a hit: at the top dose activity change, negative = inhibition, usual class: inhibitors; 2.3% of 330,000 active; further: on the % scale 0 is the no-effect control and ±100 the full control effect; nearly all actives have a fitted effect of over 55% in size
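Quantitative HTS, concentration-response format. 2,000 cells/well co-treated with 5-fluorouridine and compound, 16 hr in 5% CO2 at 37 °C; ONE-Glo luminescence read after 30 min.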
* marks the source's active call; other numbers are inactive results; u = inconclusive; x = no result shown; [ ] = remark or other dose. Sampled rows, rich in hits. Any-hit rate of the full collection: about 9.2%. The call rests on the fitted dose curve; in most records, active means well fitted curve in the direction sought with a large enough effect; inconclusive means small, poorly fitted or top-dose-only effect, or another doubt; inactive means no such curve, though single readings can be large; an effect the other way counts as inactive or inconclusive. Potency means the concentration at half of the fitted maximal effect.

SMILES	FLuc counter	SMN2 splice up	NPC1 promoter act	ELG1 genotoxic	Rab9 prom act	ELG1 DNA repair
C=CC[C@@H](CC(=O)NCCO)C(=O)N[C@H](COC(=O)[C@H](CC=C)CC(=O)OC(C)(C)C)Cc1c[nH]c2ccccc12	x	x	x	0.0%	x	-11.8%
O=C(CSc1nnnn1C1CCCC1)c1ccc2c(c1)OCCO2	0.757µM*	21.4%	1.12µM*	15.5%	0.631µM*	u
Fc1ccc(-c2nnc(-c3ccc(Cl)cc3)o2)cc1	2.69µM*	u	2µM*	6.51µM*	0.794µM*	u
COC(=O)c1c(-c2cccnc2)csc1NC(=O)c1cc(C)on1	6.01µM*	11.2µM*	2µM*	u	1.78µM*	u
Cc1ccc2[nH]c(-c3cccc(F)c3)cc(=O)c2c1	13.5µM*	-1.9%	-4.6%	14.6µM*	-10.9%	u
CCCC(=O)Nc1cc(-c2nc3ncccc3o2)ccc1Cl	1.4%	x	-1.4%	-2.1%	10.3%	15.2%
Cc1ccc(/C=N/NC(=O)Cc2cccs2)o1	-9.4%	2.0%	9.6%	-3.1%	10.9%	35.0%
Cc1ccc(C(=O)NC2CCCCCCC2)c(Cl)c1	0.757µM*	x	0.316µM*	1.46µM*	0.316µM*	u
Cc1nc2ccccn2c1C(=O)N/N=C/c1cc(C)n(-c2ccc(Br)cc2)c1C	12µM*	-45.8%	-4.5%	-1.0%	-1.2%	u
CC(=O)c1cccc(NC(=O)c2cc(=O)[nH]c3ccc(S(=O)(=O)N4CCOCC4)cc23)c1	x	x	x	2.0%	x	-12.8%
COC(=O)[C@H]1C[C@H](C(=O)O)[C@@H](C)C1(C)C	-0.6%	x	-0.9%	2.9%	-3.3%	4.6%
Nc1ccc2nc(CCCCc3nc4ccccc4[nH]3)[nH]c2c1	4.4%	x	-10.1%	-2.9%	0.2%	-5.6%
CCNc1ccc(S(=O)(=O)N2CCCCC2)cn1	-0.6%	x	0.2%	1.3%	0.6%	2.7%
CC(C(=O)Nc1ccc(N(C)C)cc1)N1C(=O)c2ccccc2S1(=O)=O (centres undefined)	-19.7%	x	1.5%	7.5%	1.7%	21.7%
COc1ccc(CCN2C(=O)c3cccnc3C2=O)cc1OC	-0.9%	-9.9%	-2.7%	-0.3%	7.5%	7.0%
COc1ccc(/C=C/C(=O)c2ccc[nH]2)c(OC)c1OC	8.49µM*	u	u	u	u	u
CC(C)NC(=O)Cn1ccc2cc(S(=O)(=O)N3CCCCCC3)ccc21	3.7%	x	x	x	x	x
CC(=O)Nc1ccc(C(=O)COC(=O)C2CCCCC2)c(F)c1	0.675µM*	x	1.7%	5.8%	2.1%	u
COc1ccccc1C(C(=O)NC1CCCC1)N(C(=O)c1csnn1)C1CC1 (centres undefined)	1.8%	x	1.3%	-2.3%	-3.0%	u
O=C(O)c1ccccc1NC(=O)C1CCCO1 (centres undefined)	-2.0%	-0.7%	x	x	x	x
Cc1ccc(S(=O)(=O)N2CCCN(C(=O)CNC(=O)c3cccc(C)c3)CC2)cc1	x	x	-2.1%	-0.4%	0.1%	-7.0%
CCCCC(NC(=O)c1ccc(C#N)cc1)C(=O)NCCC (centres undefined)	-2.0%	x	-0.4%	3.4%	1.1%	16.6%
N/C(=N/OC(=O)c1cccc([N+](=O)[O-])c1)c1cccc([N+](=O)[O-])c1	u	0.4%	14.6%	8.4%	11.8%	u
CC(C)N(C(=O)N1CCC(c2nc(-c3ccncc3)no2)CC1)C(C)C	1.7%	-90.2%	1.4%	u	-9.1%	16.4µM*
Oc1ccc(Br)cc1-c1cc(-c2ccccc2Cl)[nH]n1	u	x	-4.2%	-0.4%	-8.0%	u
SMILES	FLuc counter	SMN2 splice up	NPC1 promoter act	ELG1 genotoxic	Rab9 prom act	ELG1 DNA repair
O=C1SC(SCc2ccccc2)=N/C1=C\c1ccc(C(=O)O)cc1	23.9µM*	x	-2.4%	-0.1%	-2.5%	2.6%
O=C(NCc1ccccc1)c1ccc(Cl)cc1	-2.6%	x	-3.8%	-2.5%	8.1%	6.2%
O=C(COc1ccccc1Cl)NC(=O)NC1CCCC1	13.5µM*	-10.4%	16.0%	u	u	u
CC(=O)N1c2ccc(S(=O)(=O)N(C)CC(=O)Nc3cccc(C)c3)cc2CC1C (centres undefined)	4.3%	x	0.2%	-0.4%[9.26 µM]	-3.4%	0.2%
CC(=O)Nc1ccc(NC(=O)C(C)OC(=O)c2oc3ccccc3c2C)cc1 (centres undefined)	-0.7%	x	-1.1%	u	-1.7%	u
O=C(/C=C/c1ccc(F)cc1)Nc1nc2ccccc2[nH]1	u	11.2µM*	1.26µM*	u	0.631µM*	u
COc1ccc(Cc2nnc(SCC(=O)c3ccc4c(c3)OCO4)o2)cc1	2.4%	x	-3.2%	-0.6%	-0.6%	8.5%
O=C(N/N=C/c1ccco1)c1cc(-c2ccncc2)nc2ccccc12	u	x	-14.6%	3.0%	-3.7%	-10.2%
CN(C)c1ccc(NC(=O)c2ccc3nc[nH]c3c2)cc1	13.5µM*	x	u	u	u	u
C/C(=N\NC(=O)COc1ccc(C)cc1C(C)C)c1cc2ccccc2o1	3.38µM*	12.6µM*	19.3%	1.8%	10.7%	u
Cc1cc(N2CCN(C)CC2)nc2ccc(NC(=O)CCC(=O)NCCCOC(C)C)cc12	4.4%	x	-4.9%	1.8%	0.3%	17.5%
CN(CC(=O)Nc1ccc(Cl)c(C(F)(F)F)c1)C(=O)C1CSC2(C)CCC(=O)N12 (centres undefined)	2.2%	x	1.0%	-0.2%	-1.8%	4.9%
Nc1cc(-c2nc3ncccc3o2)ccc1Cl	19µM*	10µM*	u	u	3.98µM*	u
Cc1cc(C)cc(C(=O)NCC(=O)OCC(=O)Nc2ccc(C)cc2Br)c1	-18.4%	15.3%	-3.8%	4.5%	5.2%	10.5%
O=C(N/N=C/c1ccc2ncccc2c1)c1cc(-c2cccs2)nc2ccccc12	u	x	-4.8%	-8.9%	0.0%	u
COc1cc(/C=N/N=C2/C(=O)Nc3ccccc32)cc(OC)c1O	16.9µM*	19.8%	-0.7%	2.2%	-0.9%	u
Cc1nc(C)c(-c2csc(Nc3cccc(O)c3)n2)s1	10.7µM*	x	u	u	u	u
O=C(Nc1ccccc1F)c1ccc(OCc2ccccc2)cc1	u	22.4µM*	u	u	u	u
N/C(=N\OC(=O)c1ccc(Br)cc1)c1ccccc1	0.213µM*	u	3.16µM*	u	2.82µM*	u
O=C(c1ccncc1)N1N=C2CCCCCC2C1(O)C(F)(F)F (centres undefined)	-6.0%	x	-0.5%	0.2%	-1.9%	-28.6%
O=C(Nc1ccccc1C(=O)N1CCCCC1)c1ccccc1C(F)(F)F	4.8%	x	-0.2%	0.9%	0.1%	3.1%
Cn1c(=O)n(CC(=O)NCC2CCCO2)c(=O)c2c3c(sc21)CCCC3 (centres undefined)	2.6%	x	-6.6%	0.1%	-4.1%	1.6%
CSc1ccc(/C=N/n2c(C)nnc2C)cc1	-4.1%	10.4%	-10.0%	9.9%	-6.0%	u
FC(F)(F)c1cnc2c(c1)[nH]c(=S)n2-c1ccc(Cl)cc1	1.1%	x	-5.2%	-14.1%	-1.2%	16.4µM*
